Assay outcomes from PubChem BioAssay.
In the library only some 3.2% were active in any assay of this set; here they are far more common.
ALOX15 inhib = 15-hLO (ALOX15) enzyme inhibition; P16050; Potency, µM (series often up to 57.1 µM), for the others: at the top dose activity change, negative = inhibition, most hits filed as inhibitors; purified 15hLO-1, xylenol orange hydroperoxide absorbance; 74,000 compounds, 1.4% hits; further: potency means the concentration at half of the fitted maximal effect; on the % scale 0 is the no-effect control and ±100 the full control effect; nearly all actives have a fitted effect of over 55% in size
Target sequence (P16050 whole entry, looked up): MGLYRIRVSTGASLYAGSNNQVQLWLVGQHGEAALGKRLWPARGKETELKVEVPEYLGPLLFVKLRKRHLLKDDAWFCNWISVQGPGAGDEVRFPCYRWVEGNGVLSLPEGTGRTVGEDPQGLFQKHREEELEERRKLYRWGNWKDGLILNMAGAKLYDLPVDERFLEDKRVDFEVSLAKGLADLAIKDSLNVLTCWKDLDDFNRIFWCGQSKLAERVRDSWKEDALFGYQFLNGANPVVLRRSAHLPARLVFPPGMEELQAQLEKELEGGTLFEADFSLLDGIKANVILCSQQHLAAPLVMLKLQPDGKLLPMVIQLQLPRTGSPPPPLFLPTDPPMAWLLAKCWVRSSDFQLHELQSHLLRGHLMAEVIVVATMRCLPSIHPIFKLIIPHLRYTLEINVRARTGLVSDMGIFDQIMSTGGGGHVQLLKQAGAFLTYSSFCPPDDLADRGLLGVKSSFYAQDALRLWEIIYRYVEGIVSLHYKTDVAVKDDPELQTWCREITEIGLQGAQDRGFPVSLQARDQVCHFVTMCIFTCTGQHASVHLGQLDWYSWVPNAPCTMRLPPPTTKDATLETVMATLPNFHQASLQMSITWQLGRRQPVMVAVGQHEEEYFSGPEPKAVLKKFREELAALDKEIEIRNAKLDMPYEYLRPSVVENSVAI
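40 nM 15hLO-1 + cpd, 15 min RT; start w/ 50 uM AA (final), 6 min RT; stop/detect w/ 200 uM XO + 300 uM Fe(II) in 50 mM H2SO4, 30 min; A573/A405. Buffer 25 mM Hepes pH 7.5, 0.01% Triton X-100. No-enzyme wells as negative control.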
UbGFP stabilizer = proteasome inhibitors stabilizing ubiquitin-GFP reporter; Potency, µM (series often up to 45.9 µM), for the others: top-dose activation (GFP accumulation), usual class: activators; Ubiquitin-GFP reporter cells, proteasome inhibition, GFP fluorescence; response scale: untreated = 0%, 10 µM MG-132 = 100%; 67,000 tested, under 10 active; AID 526; active means well fitted activation curve with a large enough effect, not every such curve was filed as active; inconclusive means small, poorly fitted or top-dose-only effect, or another doubt; inactive means no such curve, though single readings can be large or run the other way; further: potency means the concentration at half of the fitted maximal effect
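GFP accumulation read-out: laser plate cytometry counting ubiquitin(G76V)-GFP-expressing U2OS cells after 4 hr compound exposure at 37 °C. Titrations spanned 46 uM to 2.9 nM; 0% = basal, 100% = 10 uM MG-132; concentration-response curves fitted.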
GFP derepression = epigenetic modulators derepressing GFP locus in mouse cells | Potency, µM (titrated, usually from 46.1 µM), inactives show at the top dose GFP derepression (activation) | mouse C127i GFP locus derepression, cytometry, 30 h | 68,000 compounds, 0.09% hits; further: % of control where 0% means no effect
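Read-out is the number of GFP-positive cells, scored as fluorescent objects 20 to 120 um wide, reflecting derepression of a silenced CMV-GFP reporter in murine C127i cells after 30 h compound exposure at 37 C.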
DNA Pol III inh = blocks replication by bacterial DNA polymerase III holoenzyme; reconstituted DNA polymerase III holoenzyme replication, biochemical; 71,000 compounds, 0.25% hits; Potency, µM (top dose mostly 57.1 µM), for the others: at the top dose activity change, negative = inhibition; further: potency means the concentration at half of the fitted maximal effect; on the % scale 0 is the no-effect control and ±100 the full control effect
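Reconstituted *E. coli* holoenzyme (0.35 nM Pol III, 1 nM beta, 154 nM SSB, 2 nM primase) was preincubated with compound for 15 min at RT. Synthesis on 1.4 nM ssM13Gori ran 35 min, then was stopped with PicoGreen/EDTA and read as dsDNA fluorescence.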
Tau filament bind = tau filament binding; P10636; recombinant tau filaments, thioflavin S fluorescence, 15 h; filaments grown with octadecylsulfate alongside compound; Potency, µM (top dose mostly 57.1 µM), for the others: at the top dose activity change, negative = inhibition; 71,000 compounds, 2% hits;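 further: potency means the concentration at half of the fitted maximal effect; on the % scale 0 is the no-effect control and ±100 the full control effect; actives lower thioflavin S fluorescence by blocking filaments or displacing dye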
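Tau 2 uM in ThS buffer dispensed; compound added; 60 uM ODS added (finals 1 uM tau, 30 uM ODS); 15 h 37 C; fluor ex450/em510.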
HBB splice mod = alters splicing of the hemoglobin beta chain | HBB splicing reporter cell assay, activation; EGFP reporter with mutant IVS2-654 intron; response scale: normalised to 500 nM splice-correcting PNA | AID 925 | 65,000 compounds, 0.06% hits | Potency, µM (titrated, usually from 46.1 µM), inactives show at the highest dose activation, actives largely listed as activators; further: potency means the concentration at half of the fitted maximal effect; 0% is about no effect
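HeLa cells stably expressing EGFP interrupted by mutant beta-globin intron 2 (IVS2-654), 500/well in 2% FCS. Treated with compound for 2 days at 37C. Splicing correction scored as total well GFP intensity (488 nm excitation, 500-520 nm emission); 500 nM antisense PNA served as control.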
Active calls of the source: *; i = inactive; ? = inconclusive; / = no result given; [ ] = another dose, or the depositor's remark. Unless noted, the call rests on the fitted dose curve; in most records, active means well fitted curve in the direction sought with a large enough effect; inconclusive means small, poorly fitted or top-dose-only effect, or another doubt; inactive means no such curve, though single readings can be large; an effect the other way counts as inactive or inconclusive.

SMILES	ALOX15 inhib	UbGFP stabilizer	GFP derepression	DNA Pol III inh	Tau filament bind	HBB splice mod
COc1ccc(C(NC(C)=O)c2ccc3cccnc3c2O)c(OC)c1 (stereo unspecified)	30%	-3%	13µM*	-4%	-14%	-2%
CCOc1ccc(-c2nc(=S)[nH][nH]2)cc1	25µM*	-2%	4%	6%	13%	-1%
Cc1onc(-c2ccccc2)c1-c1ccc(S(N)(=O)=O)cc1	-7%	/	/	/	/	/
Nc1c(NCCN2CCOCC2)c2ccccc2oc1=O	1.6µM*	-5%	-1%	-3%	-12%	-4%
Cc1ccc(CSc2nc3c(c(=O)[nH]2)C(c2ccncc2)C2=C(CCCC2=O)N3)cc1 (stereo unspecified)	8%	9%	0%	3%	24%	-2%
Cn1cccc1C(=O)N1CCC2(CC1)CCN(c1ccccc1)CC2	4%	1%	0%[9.22 µM]	-4%	-26%	1%
CSc1nnc2n(-c3ccccc3)c(=O)c3c4c(sc3n12)CCC4	2.5µM*	2%	3%	1%	4%	0%
CCc1c2c(nc3c(C(C)C)cccc13)-c1cccc(=O)n1C2	/	/	/	-10%	174%	2%
COc1cc(C(=O)Nc2nnc(-c3sccc3C)s2)cc(OC)c1OC	20µM*	1%	7%	-3%	-7%	-1%
Nc1ncnc2c1nc(Br)n2[C@H]1O[C@H]2COP(=O)(O)O[C@H]2[C@@H]1O	?	3%	-1%	-4%	40µM*	/
C=C(CC(=O)O)C(=O)O (tested in a mixture with another compound)	?	-3%[9.17 µM]	-4%[9.22 µM]	-3%[11.4 µM]	24%[11.4 µM]	-1%[9.22 µM]
CCOc1cccc(C(=O)c2ccc(O)c(O)c2O)c1	13µM*	/	/	/	/	/
Cc1nc(N2CCN(c3ccccc3)CC2)c2c3c(sc2n1)CCC3	?	-16%	2%	0%	34%	-6%
O=C(O)/C(Cc1ccc([N+](=O)[O-])cc1)=N/O	5%[11.4 µM]	-1%[9.17 µM]	0%[9.22 µM]	-5%[11.4 µM]	5%[11.4 µM]	-1%[9.22 µM]
NC(Cc1cc(I)c(Oc2cc(I)c(O)c(I)c2)c(I)c1)C(=O)O (stereo unspecified)	13µM*	/	/	/	/	/
Cc1nc(NCc2ccccc2)c2nc(-c3ccccc3)n(CCN3CCCCC3)c2n1	20µM*	3%	/	-7%	12%	-1%
O=C1CC(N2CCOCC2)C(=O)N1c1cccc(Cl)c1 (stereo unspecified)	1%	?	2%	3%	2%	0%
COc1ccc(C(=O)N2CCC[C@@]3(CCN(c4cccc(-c5ccccc5)c4)C3)C2)cc1	25µM*	-7%	2%[9.22 µM]	0%	4%	5%
CCc1cccc2c3c([nH]c12)[C@](CC)(CC(=O)O)OCC3	/	-1%	-2%	-4%	-4%	4%
COc1ccccc1CCn1c(=O)c(-c2ccc(F)cc2)nc2cncnc21	-24%	3%	0%[9.22 µM]	-1%	-9%	-1%
O=c1ccc2ccc(O)c(O)c2o1	25µM*	4%	-2%	-1%	0%	4%
N#Cc1c(-n2cccc2/C=N/O)sc2c1CCCC2	-8%	2%	0%	-1%	-8%	-2%
OC1CCCN(Cc2ccc3c(c2)Cc2ccccc2-3)C1 (stereo unspecified)	0%	-4%	-2%	-3%	48%	-1%
Cc1ccccc1/C=C\C1=NCCN1	-10%	-2%	-2%	-4%	1%	-1%
O=C(Nc1cccc(N2CCCC2)c1)c1cccs1	?	3%	0%	-3%	13µM*	-1%
SMILES	ALOX15 inhib	UbGFP stabilizer	GFP derepression	DNA Pol III inh	Tau filament bind	HBB splice mod
Cc1ccc2c(c1)NC(=O)C(CC(=O)NCCCN1CCCC1)O2 (stereo unspecified)	-10%	-6%	/	-5%	5%	0%
Cc1cccc(C(=O)O)c1C[C@H]1NCC[C@H]2c3ccccc3N[C@@H]12	5%[11.4 µM]	6%[9.17 µM]	-6%[9.22 µM]	-10%[11.4 µM]	0%[11.4 µM]	0%[9.22 µM]
NC(N)=N/N=C(\c1ccc(Cl)cc1)C1CC1	3%[11.4 µM]	-3%[9.17 µM]	7%[9.22 µM]	-12%[11.4 µM]	5%[11.4 µM]	1%[9.22 µM]
COc1cc2cc3c4c(cc(OC)c(OC)c4c2cc1OC)CCN3C	-12%[25.6 µM]	6%	2%[9.22 µM]	-18%	4µM*	/
N#CC1=C2SCN(Cc3ccco3)CN2C(=O)CC1c1ccc(Cl)cc1 (stereo unspecified)	13µM*	0%	4%	-4%	?	2%[0.369 µM]
CCCCc1ccc(Nc2nc(CCC)cc(=O)[nH]2)cc1	-23%	-4%	13%	1%	226%	7%
Cc1cc(C)nc(Nc2ccc(N3CCOCC3)cc2)n1	-8%	-9%	0%	-1%	?	5%
O=NC1=C(c2c(O)[nH]c3ccccc23)CCCC1	3%	0%	0%	-6%	-11%	0%[9.22 µM]
COc1ccc2nc(C)cc(N3CCOCC3)c2c1	-5%	-7%	-3%	-4%	-16%	0%
C/C=C\C1=C(CO)C(=O)[C@@H]2OC2C1=O (stereo partly specified)	?	/	/	/	/	3%[9.22 µM]
CCOC(=O)CCN1C(=O)[C@@H]2[C@H]3C(=CC[C@H]2C1=O)C(=O)[C@H]1O[C@H]1[C@H]3O	-11%[11.4 µM]	/	/	/	/	1%[9.22 µM]
Cc1nc2ccc(F)cc2cc1C(=O)NCC1CCCO1 (stereo unspecified)	-5%	-1%	-2%	0%	13µM*	-1%[57.5 µM]
c1cncc(-c2cncnc2NC2CCNCC2)c1	32µM*	4%	2%[9.22 µM]	-13%	-17%	-1%
CCOC(=O)NC1(NC2CCCCC2)Oc2ccccc2O1	25µM*	-1%	0%	-10%	0%	-4%
O=C1Nc2ccc(I)cc2/C1=C/c1cc(Br)c(O)c(Br)c1	13µM*	-1%	0%	4%	1µM*	?
CN(C)S(=O)(=O)Nc1ccc2c(c1)OCO2	3%	-2%	0%	0%	3%	0%[57.5 µM]
O=C(Nc1ccc2[nH]c3c(c2c1)CCCC3)c1ccco1	16µM*	7%	-2%	?	271%	0%[57.5 µM]
N#CCCn1c(=O)c(-c2ccc(Cl)cc2)nc2cnc(N3CCNCC3)nc21	-8%	-2%	3%[9.22 µM]	-6%	4µM*	3%
Cn1c(=O)c(-c2cc(F)cc(F)c2)nc2cnc(Oc3cccc(Cl)c3)nc21	-9%	-6%	5%[9.22 µM]	4%	10µM*	-1%
